A selection: hits, their analogues and other compounds. The true share with any hit is near 6.2%.
SUMO Mot1 rescue = SUMOylation pathway inhibition by Mot1-301 growth rescue; S. cerevisiae Mot1-301 growth rescue, ATP luminescence, 38.5C; percent above DMSO median, 100 means doubled; growth rescue, % at 18.8 µM; actives 1% (n = 320,000);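 active = every valid replicate shows activation above 250% relative to neutral control wells; inactive = the rest, any valid replicate at or below 250%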;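 note: OY570 slx delta 5 strain wells were the positive control but not used for scaling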
Cardio protect = protects H9c2 cardiomyocytes from peroxide injury. H2O2 injury protection, ATPLite, 2 h. protection from H2O2 cell death, % at 20 µM. actives 0.63% (n = 360,000). AID 588492;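 active = compounds giving at least 50% protection of heart cells from peroxide-induced death in the single-dose screen, raw or plate-pattern-corrected value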;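 note: 0% = DMSO wells with peroxide and 100% = DMSO wells without peroxide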
AI-2 QS modul = modulates the Vibrio harveyi AI-2 quorum sensing system. Vibrio harveyi JMH597 AI-2 luminescence/OD600 ratio, 9 h; hits give low values; strain lacks LuxN and CqsS sensors; 0 = neutral-control median. AID 2094. activity change, % at 7.5 µM. actives 0.4% (n = 300,000); in the data active = activity change below about -75%, passing the limit was not always enough;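 note: luminescence divided by OD600 gain over 9 h not by final OD600 alone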
AHR act = activates the human aryl hydrocarbon receptor. actives 2.5% (n = 320,000). activation, % at 5 µM. P35869. AHR-responsive luciferase reporter cells, luminescence; in the data active = activation above about 47%;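 note: 0% = vehicle wells and 100% = reference agonist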
NTR1 ag = activates human neurotensin receptor 1 | P30989 | NTR1-U2OS beta-arrestin-GFP spot imaging, agonist mode | activation, % at 20 µM | actives 0.17% (n = 330,000) | AID 493036;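 active = activation at or above 40% of the spot to cytoplasm intensity ratio, with at least 20 cells analyzed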;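 note: 0% = DMSO without peptide and 100% = 100 nM NTR1 peptide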
Target sequence (P30989 whole entry, looked up): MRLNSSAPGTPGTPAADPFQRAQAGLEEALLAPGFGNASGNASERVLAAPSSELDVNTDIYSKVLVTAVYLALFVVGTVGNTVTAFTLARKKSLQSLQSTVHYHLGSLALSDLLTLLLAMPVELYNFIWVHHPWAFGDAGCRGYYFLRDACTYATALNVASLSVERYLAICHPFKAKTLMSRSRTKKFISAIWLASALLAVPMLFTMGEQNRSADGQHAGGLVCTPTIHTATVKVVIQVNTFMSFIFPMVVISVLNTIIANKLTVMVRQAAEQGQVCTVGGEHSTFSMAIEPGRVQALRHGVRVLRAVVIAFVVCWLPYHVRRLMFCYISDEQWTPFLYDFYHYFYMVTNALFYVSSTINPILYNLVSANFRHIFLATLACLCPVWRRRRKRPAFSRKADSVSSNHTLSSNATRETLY
NR3A LBD binder = NR3A (human) ligand-binding domain modulation; NR3A LBD differential scanning fluorimetry, Tm shift; 0% = protein alone, 100% = glycine-bound protein; Tm shift relative to glycine control, % at 25 µM; actives 2.5% (n = 340,000);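 active = melting temperature shift of at least 10% of the positive control shift, at one fixed dose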
Active calls of the source: *; . = not tested or not shown.

SMILES | SUMO Mot1 rescue | Cardio protect | AI-2 QS modul | AHR act | NTR1 ag | NR3A LBD binder
Cc1cccc(NC(=O)Nc2ccc(Oc3c(F)c(F)c(F)c(F)c3F)cc2)c1 | 11 | -4 | 13 | 6 | -1 | .
CCOC(=O)CC[C@H](NC(=O)Cn1cnc(C(=O)Nc2ccc(C)c(C)c2)n1)C(=O)OCC | . | -28 | . | . | 2 | 0
CC1(C)Cc2ccccc2C2=C(C(=O)N3CCCCCC3)C(=O)C(=O)N21 | 307* | -3 | 10 | 3 | 6 | 0
C(#CCN1CCCC1)CC(c1ccccc1)c1ccccc1 | 30 | -9 | 12 | 3 | 0 | -5
COc1cc(NC(=O)C2CCCN(S(=O)(=O)c3ccc4[nH]c(=O)ccc4c3)C2)cc(OC)c1 (stereo not drawn) | -3 | 11 | 8 | 8 | 0 | 12*
Oc1ccccc1-c1cc(C(F)(F)C(F)F)nc(-c2ccccc2)n1 | 24 | -4 | 12 | 3 | 6 | 14*
CN(C)Cc1cc(C(C)(C)c2ccccc2)ccc1O | . | -2 | . | . | . | 1
Cc1ccc(C)c(N=Nc2nc3ccccc3n2C)c1 | -16 | -14 | 8 | 62* | 4 | -3
COc1ccccc1N(C)S(=O)(=O)c1ccc(C(=O)OCC(=O)c2c[nH]c3ccccc23)cc1 | -7 | -9 | 21 | 23 | 4 | 23*
O=C(O)/C=C\c1cccc(-n2nnnc2SCc2ccccc2F)c1 | 3 | 6 | 36 | 1 | -1 | -1
O=C(Cc1cccc2ccccc12)NCC(=O)N1CCN(Cc2cccc(C(F)(F)F)c2)CC1 | -5 | -15 | . | -1 | 1 | -3
Cc1ccc(S(=O)(=O)NC(=O)Nc2cc(C)no2)cc1 | -5 | -4 | 12 | 0 | 1 | 1
CCCCc1nnc(NC(=O)CSc2nc(O)c(Cc3ccccc3)c(=O)[nH]2)s1 | -1 | 7 | 42 | 2 | 2 | 0
C#CCOCCOCCOCCNc1nc(N2CCN(C(=O)CCCCCCCCCCNC(=O)Cn3cc(CCCCCN)nn3)CC2)nc(N2CCN(C(=O)CCCCCCCCCCNC(=O)[C@H](CO)n3cc(CCCCCN)nn3)CC2)n1 | -15 | -3 | . | -3 | 0 | 6
CCOC(=O)c1c(NC(=O)C(C)Sc2nnc(C)c(=O)[nH]2)sc2c1CCCC2 (stereo not drawn) | -22 | 0 | 2 | -1 | 0 | -4
CC(=O)Nc1ccc(N=NN2CCOCC2)cc1 | -21 | -1 | -88* | 0 | 0 | -2
O=C(Nc1ccc(Br)cc1)c1cccnc1N1CCCCC1 | 7 | 2 | . | 50* | 4 | 0
COC(=O)c1cc(C)ccc1/C=C1/Cc2c(C)cc(C)cc2C1=O | . | -6 | . | . | . | -1
COC(=O)c1ccc(COC(=O)c2ccc(C)c(S(=O)(=O)N3CCCCC3)c2)cc1 | . | -10 | . | . | 2 | 2
Cc1ccc(S(=O)(=O)N2[C@@H](c3ccc(Cl)cc3)C(C(=O)OC(C)(C)C)=CC[C@H]2c2ccc(Cl)c(Cl)c2)cc1 | . | 2 | . | . | . | .
Cc1ccc(-c2[nH]c3cc(C(=O)NCCCn4ccnc4)ccc3c(=O)c2O)cc1 | 3 | 3 | 6 | 12 | -1 | -1
CN(C)c1ccnc2sc3c(SCc4ccc(Cl)cc4)ncnc3c12 | 120 | -7 | 5 | 3 | 6 | 1
COc1cccc(S(=O)(=O)NCc2ccc(C(=O)Nc3ccc(Cl)c(Cl)c3)cc2)c1 | 13 | -21 | 0 | -1 | 0 | 25*
Clc1ccccc1-c1nnc2sc(-c3cccs3)nn12 | -5 | 5 | 5 | 71* | 1 | 0
O=C(NC(Cc1cccc(F)c1)C(=O)O)C1CCCCC1 (stereo not drawn) | 18 | 6 | . | -4 | 0 | 1
SMILES | SUMO Mot1 rescue | Cardio protect | AI-2 QS modul | AHR act | NTR1 ag | NR3A LBD binder
COc1ccccc1CNC(=O)c1cc(-c2ccccc2)nn1CC1CC(c2cccnc2)=NO1 (stereo not drawn) | 6 | 5 | 24 | 2 | -1 | -2
Clc1cccc(-c2nc(NCc3cccnc3)c3ccccc3n2)c1 | 41 | -3 | 31 | 8 | 14 | 22*
COc1nnc(-c2ccc(N3CCCCC3)c(N)c2)c2ccccc12 | 8 | -14 | 13 | 64* | 4 | -1
COc1cccc2cc(-c3nc4ccccc4[nH]3)c(=O)oc12 | 14 | -13 | 16 | 72* | -1 | 0
N#CC(=C(O)CN1CCN(c2ccccc2F)CC1)c1nc(-c2ccc(Cl)cc2)cs1 | . | -16 | . | . | . | 90*
Cc1c(C#N)c(N)nc2c3c(sc12)NC(=O)CC3c1ccccc1 (stereo not drawn) | 0 | 50* | 25 | 0 | 2 | -3
CSc1ccc(/C=N/NC(=O)CNc2ccc3ccccc3c2)cc1 | 15 | -5 | -8 | 68* | 4 | 21*
O=C(CNc1cccc(Cl)c1)NNC(=S)NCc1ccccc1 | -3 | -13 | 2 | 0 | 1 | -8
COc1ccc(NC(=O)/C=C/c2cc(Br)ccc2OC)cc1 | 8 | -5 | 8 | 28 | 6 | 15*
Cc1ccc(S(=O)(=O)N2CCOCC2)cc1C(=O)Nc1ccccc1N1CCOCC1 | 27 | 7 | . | 4 | 0 | 3
COc1ccc(OC)c(NC(=O)Cc2coc3ccc4ccccc4c23)c1 | 497* | -7 | -7 | 25 | 4 | -8
COc1ccc(N=Cc2ccccc2O)cc1 | . | 11 | . | . | . | 0
Cc1ccc(-n2[nH]c(C)c(C=Nc3ccc(Br)cn3)c2=O)cc1 | -3 | -15 | 12 | 71* | 9 | -1
CC1(c2ccccc2)NC(=O)N(CC(=O)Nc2ccc3c(c2)CCC3)C1=O (stereo not drawn) | 3 | -2 | . | 5 | 0 | -1
CCOc1ccc(C(=O)NCC(=O)OCc2c(F)cccc2Cl)cc1OCC | -7 | 0 | 21 | 2 | 2 | 14*
CC(=O)Nc1ccc(NC(=O)Cc2sc(-c3cccnc3)nc2-c2ccc(C)cc2)cc1 | -6 | 26 | 17 | 1 | 1 | -5
CC1=NN(c2ccccc2)C(=O)/C1=C/c1ccc(-c2ccc(C)c(C(=O)O)c2)o1 | -7 | . | 17 | 0 | 3 | 10*
Cc1ccc(NC(=O)CS(=O)CC(=O)Nc2ccc3c(c2)OCO3)cc1Cl (stereo not drawn) | 672 | 5 | 4 | 8 | -1 | 30*
COc1cccc(-c2cc(C(=O)Nc3ccc4c(c3)OCO4)no2)c1 | 126 | -4 | 21 | -5 | 1 | 15*

High-throughput results as filed in PubChem.
